± gives the standard deviation of the averaged measurements. Over roughly 25,000 sequences, “ln(normalized median fluorescence intensity)” has its median near 8.9; the highest 2% begin near 10. For the sample, the highest values were picked, then their nearest neighbours and some sequences at random.
Tested on: PfAP2-LT AP2 domain (GST-tagged)
Experiment: gcPBM binding intensity (ln(normalized median fluorescence intensity)); higher = stronger DNA binding
Outline: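 Binding intensity is the highest Masliner-normalised natural-log median intensity over replicate spots in either probe orientation. To obtain it, GST-tagged P. falciparum DNA-binding domains made in E. coli were incubated for 1 h on an Agilent 4 × 180k array of primer-extended double-stranded 36-bp intergenic genomic probes plus negative controls. Detection used Alexa488 anti-GST antibody with scanning at 488 nm.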

Row | Sequence | gcPBM binding intensity (ln)
1 | TGTTTATTTAATAATATTTTTTTTTTTATTATATTA [XGTACX_negctrl_site56] | 8.31 ± 0.54
2 | TATATATATATATATATATATATATATATATGTATA [TGCATGCA_negctrl_site17] | 9.8 ± 0.38
3 | ATACACTTTTATATATCAATACATTATGTATTAAGT [CACACA_negctrl_site421] | 8.86 ± 0.35
4 | ATTCTACACAGACATACACACATATATATATATATA [CACACA_site5826] | 9.835 ± 0.078
5 | GAATATTAAACAAACACACACACATATATTTATATA [CACACA_site7563] | 9.73 ± 0.27
6 | AAAAAAAAATTAAAAACACACATATATATATATATA [CACACA_site1580] | 9.73 ± 0.014
7 | TAATAAATGACAAATTAACACACATATATTATATAT [CACACA_site9294] | 8.98 ± 0.36
8 | TATATTATAAATTAATGTACGTAATTTTTTTTTTTT [XGTACX_site2500] | 8.38 ± 0.48
9 | TGCAAGGAAAAACACACACACACATAAATGTATATA [CACACA_site751] | 9.79 ± 0.25
10 | ATTCAAAAGATGTATACACACATGTGGATAATATAA [CACACA_site2443] | 9.21 ± 0.48
11 | TACCAAAAGAAACACACACACAAAATATATAAATAT [CACACA_site1869] | 9.88 ± 0.28
12 | GGAACGTTCATATTTCCACACACAAAAAATAAATAT [CACACA_site9101] | 9.31 ± 0.57
13 | TACATAAATTAAAACACACACACACTAATAAAAAAA [CACACA_site8712] | 9.85 ± 0.18
14 | TAGTATAATATGAACACACACACACGCACAAAAAAA [CACACA_site7035] | 9.94 ± 0.27
15 | AAAAAGAAATATTTATGTACATAATAATAATATTTT [XGTACX_site4693] | 8.63 ± 0.44
16 | CACCCATACAGACATACACACACATATATATTAATA [CACACA_site8077] | 9.67 ± 0.27
17 | TTCGTCTTTTTTCTCACACACCCTTTTTATTAAAAG [CACACA_site7225] | 9.05 ± 0.6
18 | TCTTTGAATTTTTTAACACACACATGGGTGGATATA [CACACA_site8474] | 9.04 ± 0.38
19 | ATAATTAGGGTGTATTTCATTTCATTTCATTTTATT [CACACA_negctrl_site1418] | 9.04 ± 0.4

Row | Sequence | gcPBM binding intensity (ln)
20 | TATACATACATACATACACACACACCGATATATACA [CACACA_site8184] | 9.89 ± 0.11
21 | TATACATATATATATATATATAGATATATTCACGTG [XGTACX_negctrl_site265] | 9.31 ± 0.21
22 | AGCAAATACAAACACACACACACATATACATATATA [CACACA_site3497] | 10.1 ± 0.26
23 | CCTTTTTTATTTACAACACACGTAAAGGTTCAAATA [CACACA_site1741] | 8.68 ± 0.42
24 | TACTATAACAGACATACACACAAAAAAAAAAAAAAA [CACACA_site538] | 9.03 ± 0.47
25 | ATTTGTTATATATTCTTTTATGTTAATAATTCGAAT [CACACA_negctrl_site378] | 8.7 ± 0.45
26 | AAAAAAAAAAAAAACACACACACAAAAAAAAATATA [CACACA_site1104] | 9.68 ± 0.35
27 | TTAATAACAAAATAAACACACATATATAAATACCCA [CACACA_site4960] | 9.11 ± 0.4
28 | AAAAAAACATGAAACACACACAAATATATATATATA [CACACA_site1884] | 9.53 ± 0.52
29 | ATGTAATGAAACATTGCACACATATAATAATATAAT [CACACA_site8402] | 9.31 ± 0.35
30 | CATATATACACATACACACACACACGGACACGCACA [CACACA_site6910] | 10.07 ± 0.085
31 | AAAAAAATTAAACATGAAGAATAAGGAACAAAAAAA [CACACA_negctrl_site1607] | 8.78 ± 0.55
32 | AAAGAAAAAAAAAAAACACACAAAAAAAATCAAAAT [CACACA_site2871] | 9.04 ± 0.57
33 | AAAAAAAAAATATATATATATATATATATATATATA [GTGCAC_negctrl_site467] | 10.1 ± 0.2
34 | ATATGAAGTATCGAATTAAGGGCAACAAATAAATTA [CACACA_negctrl_site1116] | 8.76 ± 0.57
35 | TGAACTCACGAGCACACACACACATATATATATATA [CACACA_site8248] | 10.3 ± 0.25
36 | AAAAAAAAAAAACACACACACACAAATATATAAAAA [CACACA_site1171] | 9.77 ± 0.31
37 | ATTTGGCATAAACACACACACACACCCACCCACATA [CACACA_site8096] | 10.1 ± 0.37
38 | CATACAGATGGACACACACACACACCCACAGACAAA [CACACA_site4431] | 9.93 ± 0.36

Row | Sequence | gcPBM binding intensity (ln)
39 | AAAAAAAAAAATACTCGTACATAAACCTATACATTT [XGTACX_site6494] | 8.83 ± 0.45
40 | AAAAAAAAAAAACACACACACACACTAATATATAAA [CACACA_site8302] | 10.3 ± 0.35
41 | AAAATTTATAGTATGGTGCATAAAAATATATATATA | 8.82 ± 0.46
42 | TACACCCACCAACACACACACACACCCAAAAAAAAA [CACACA_site498] | 10.1 ± 0.14
43 | AATACACCCAGACACACACACAAAAAAAAAAAAAAA [CACACA_site513] | 9.53 ± 0.61
44 | ACATAATAAAAAAAACGTACAAATAGGTTTTTCATA [XGTACX_site6645] | 8.85 ± 0.57
45 | ATTATTTTATTATAGTGTACTTTTTTAATCAAAGGA [XGTACX_site8921] | 8.44 ± 0.4
46 | ATATAATCAGCTTCTCTTTTATGCTAAAAAAAAAAA [CACACA_negctrl_site1310] | 8.25 ± 0.3
47 | ACACGCACATATATATAAATATATATATATATAAAT [CACACA_negctrl_site1781] | 9.6 ± 0.28
48 | ACCATATAAATAAACACACACACACGGATATAAATA [CACACA_site7157] | 10.1 ± 0.2
49 | AAAAGATAATTATGCACACACACACCCCCACCCAAC [CACACA_site2570] | 10.38 ± 0.064
50 | TTTTCCCTCTTATTCACACAAAAAAAATAAAATAAA [CACACA_site4656] | 8.2 ± 0.42
51 | CGAAATCATATGTACACACACATATATATATATATA [CACACA_site2151] | 10.1 ± 0.18
52 | AAACAAAAAAAATAAGCACACATATATATATATATA [CACACA_site8173] | 9.6 ± 0.57
53 | AAAAAATACAGACACACACACACACGCATATAAATA [CACACA_site7644] | 10.1 ± 0.25
54 | AAAAAAAAAAAACACACACACACACCCATATACATA [CACACA_site2664] | 10.31 ± 0.085
55 | ATAAGAAGAAGAAAAACACACATATGTAAATATATA [CACACA_site3138] | 9.09 ± 0.54
56 | GATACCTATAGACACACACACATACCTATATACATA [CACACA_site7586] | 9.66 ± 0.47
57 | ACAATAAACATATATACACACACAAAAAAAAAAACA [CACACA_site8033] | 9.64 ± 0.33

Reference: the supplement of paper PMC11417369
